Data: the supplement of paper PMC6555819

system: VDR:RXRa (NR concentration 270 nM, RXRa partner concentration 90 nM); test: PBM binding z-score (relative to random genomic background probes); higher = stronger binding; sequences stand for … in GC…GCGATTGACAGCGTAGAATGAAGG
Procedure: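 Protein-binding microarray (Agilent 4x180K custom design, double-stranded 60-nt probes: 5' GC cap, 34-nt variable region, 24-nt constant primer region; full probe sequence given). Purified or IVT nuclear receptor:RXRα heterodimers (3:1 NR:RXRα, mostly 270:90 nM) or homodimers were incubated for 1 h in PBS with 2% milk and no ligand, then detected with Alexa488 antibodies. Fluorescence from o1-orientation probes (~5 replicates averaged) was converted to z-scores against 500 random hg19 background probes. Variable regions are seed direct-repeat (DR0–DR5) sites, all their single-nucleotide variants and half-site ablations.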

Sequence	PBM binding z-score
TCTTGTAGATCAAGCAGGTTAAGATAGCCTGAGT	0.573
ACTGACAGGTGAGTGAAGGTAACTCAGCTGGACG	-0.322
CTCGAGAGGTCGTGCTCAGGTGAGTATACCAAAC	3.37
GCGACTGGGGCAACAGCAGGTTACCATAACTTAA	-0.189
TCTTGTAGATCGGCAGGTTAAGAAAGCTGGCCAA	0.405
CCTAGCAGGCCAATTTGGGTCACTCAAGGCTTGA	0.482
GCTATTAGTTGAAAGGGCAATCGAATGATTCTCG	0.219
CCTCGGAGGGCAACAGGAGGTCAGAGCTGCCAGA	3.12
TCTCGGAGGACACGAAGGGCAGAGCTTTCCAGAG	0.0136
GCTAGTTGGTGAGTAAAAGGTCACACACCGGTCG	3.72
ATTGAAAGGTCGACGAGGTGAGTATACACCGTTT	5.31
ATCTCTAGGTAAAGTACAGTGAAAGATCGATAGA	-0.177
ATACCAAGGTGGTCGTGAGGTCGTTGATACTAAC	2.79
CCTAGTTGGTCAGGAGGTCACACATCGGATATGA	3.76
TCTCCTAGGTCAGTTGGTCAGCTAACGAGCTGCC	0.839
GCTATTAGTTGTAAGGGCAACCGAATGATTCTCG	0.148
CCGACTGGGGCAGGGTTACCATAACGCACAGCCA	0.216
CCTACTGGGCCATTCATAGGTCATTGATCATATG	1.24
TTACCAAGGTGAGCTGAGGTCGTTGAACCAACTC	4.25
ATATGAAGGTTACATCCGGGTCATTCAGGCTATG	4.85

Sequence	PBM binding z-score
ACTTACGGGTCAACGAGGTTAAAGCACGCGTATA	7.52
TCATATAGGTAAACGCTAGGTGAAAGTCCGATCT	1.03
ATCTCTAGGAAACAAGTTCAGTGAAAGAGAGGAC	1.45
GCTTACGGATCAAAGGTTATAGCATGAATAGAAT	1.52
CGTCAAAGTTCAAGGTAGCGTAACAGAAAGCAGC	3.68
AGTCAAAGTTCACTAGGGAACGTAAGATTCAGCT	3.85
CAAACTAGGTCAAGGTCATAGTCGGTTTGTGCCA	5.01
TCTTGTAGATCAAAGGTAAAGAAAGCCGAAGCCT	0.385
AATATAGGGTCATCGTAGGCCAGAGTACGCACAG	5.22
CCGAGTAGATTATGGGGCATTCAGGCAACGGTGA	-0.214
TAGCCTAGGTCATGCTGGCCAGTATAGTGTCGGC	2.04
ACAGTCAGGTGATGAAGGTAACTCAGGCTATCAT	-0.0524
AGTCAAAGTTCATCTAGCTAACGTAAGATATGCT	4.35
CCTTACGGGACACTCCAGGTTATAGCATCGGAGT	-0.0817
CCGACTGGGGGAAAGGTTACCATACTCAGTACGA	1.79
GCTGCTAGGTCAACTGATGGTCAGCTGAAGCTCG	1.61
AGAACGAGGGCACGCTGAGCTGATAGCAGAGTAG	0.52
GGAACGATGGCATTCGAGTTGATAGCATGGCGAT	-0.32
CGTCCAAGGTCAAAGGACAGTGAAGAGATGACGG	3.76
GCGACTGGGGCATCAGCAAGTTACCATAACTTAA	-0.37
